Experiments:
Assay type in all cases: functional
[1] = molecular target: Solute carrier family 2, facilitated glucose transporter member 1 (Homo sapiens) (UniProt P11166); assay: ST_JUDE_LEISH: Cytotoxicity at 2uM final concentration against transgenic Leishmania Mexicana promastigotes LmGLUT1 that are glucose transport deficient and complemented with the human glucose transporter GLUT1. Activity is measured by DNA content using SYBR green in vitro
[2] = molecular target: Hexose transporter 1 (Plasmodium falciparum) (UniProt O97467); assay: ST_JUDE_LEISH: Cytotoxicity at 2uM final concentration against transgenic Leishmania Mexicana promastigotes LmPfHT that are glucose transport deficient and complemented with the Plasmodium falciparum hexose transporter. Activity is measured by DNA content using SYBR green in vitro
[3] = molecular target: Glucose transporter (Leishmania mexicana) (UniProt O61059); assay: ST_JUDE_LEISH: Cytotoxicity at 2uM final concentration against transgenic Leishmania Mexicana promastigotes LmGT2 that are glucose transport deficient and complemented with the L. Mexicana glucose transporter 2. Activity is measured by DNA content using SYBR green in vitro

Chain of Solute carrier family 2, facilitated glucose transporter member 1 (Homo sapiens) (P11166 whole entry): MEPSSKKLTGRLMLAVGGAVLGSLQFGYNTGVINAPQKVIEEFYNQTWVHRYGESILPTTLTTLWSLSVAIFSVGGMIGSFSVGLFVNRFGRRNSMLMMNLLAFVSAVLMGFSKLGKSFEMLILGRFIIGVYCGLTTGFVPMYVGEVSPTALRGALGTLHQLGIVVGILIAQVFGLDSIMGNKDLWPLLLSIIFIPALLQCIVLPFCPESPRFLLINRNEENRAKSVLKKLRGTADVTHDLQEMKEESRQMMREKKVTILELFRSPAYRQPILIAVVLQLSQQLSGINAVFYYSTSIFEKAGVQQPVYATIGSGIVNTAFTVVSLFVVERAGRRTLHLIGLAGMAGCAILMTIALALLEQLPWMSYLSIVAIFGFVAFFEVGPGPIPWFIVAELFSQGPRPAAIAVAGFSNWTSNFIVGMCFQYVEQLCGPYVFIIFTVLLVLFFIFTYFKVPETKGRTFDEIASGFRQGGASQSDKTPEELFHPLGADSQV

## Oc1cc(Nc2ccnc3cc(I)ccc23)c(F)cc1Cl
[1]
  inhibition: 6.52%
[2]
  inhibition: 2.02%
[3]
  inhibition: 3.58%

## CCCC(C)Nc1nc(C)cc(N[C@@H](Cc2ccccc2)C(=O)NCc2ccc(C)cc2)n1 (stereo partly specified)
[1]
  inhibition: 9.97%
[2]
  inhibition: 9.09%
[3]
  inhibition: 4.86%

## O=C(NC1CC1)C1CCN(Cc2cc3ccccc3n2Cc2ccc(Cl)cc2)CC1
[1]
  inhibition: -2.52%
[2]
  inhibition: -1.61%
[3]
  inhibition: -1.79%

## CC(NC(=O)c1cc(-c2ccccc2)nc2c1cnn2C(C)C)C1CC1 (stereo unspecified)
[1]
  inhibition: 1.45%
[2]
  inhibition: 0.66%
[3]
  inhibition: 0.29%

## CN(C)CCCn1c(C(=O)OC(c2ccccc2)c2ccccc2)cc2cc(OCc3ccccc3)ccc21
[1]
  inhibition: -0.72%
[2]
  inhibition: 0.08%
[3]
  inhibition: -2.32%

## CC(C)(C)C(=O)Nc1ccc(N2CCN(C(c3ccccc3)c3ccccc3)CC2)c(Cl)c1
[1]
  inhibition: 8.85%
[2]
  inhibition: 7.04%
[3]
  inhibition: 4.93%

## CC(C)(C)C(=O)N1CCN(c2ccc([N+](=O)[O-])c(NC3CC3)c2)CC1
[1]
  inhibition: 2.03%
[2]
  inhibition: 2.58%
[3]
  inhibition: 2.27%

## CC(=O)Nc1nnc(SCc2c(C)cc(C(C)(C)C)cc2C)s1
[1]
  inhibition: 0.82%
[2]
  inhibition: -2.97%
[3]
  inhibition: 1.06%

## CN1CCC(C(=O)N(Cc2ccc(-c3ccc(CNCCc4ccccc4)cn3)cc2)C2CCN(Cc3ccccc3)CC2)CC1
[1]
  inhibition: 0.71%
[2]
  inhibition: 1.1%
[3]
  inhibition: -0.74%

## CCOc1c(Cl)cc(Cl)cc1CNCCCNc1nc2ccccc2[nH]1
[1]
  inhibition: 1.3%
[2]
  inhibition: 6.95%
[3]
  inhibition: 4.33%

## CCNc1cc(C(=O)N[C@@H](Cc2ccccc2)[C@H](O)CNC(C)(C)CSCC(C)C)cc(N2CCCC2=O)c1
[1]
  inhibition: 1.84%
[2]
  inhibition: 2.11%
[3]
  inhibition: -1.53%

## COc1cc2ncnc(Nc3ccc(OCc4ccccc4)c(OCc4ccccc4)c3)c2cc1OC
[1]
  inhibition: 4.65%
[2]
  inhibition: 5.44%
[3]
  inhibition: 2.69%

## Clc1ccccc1CNc1noc(-c2sccc2Br)n1
[1]
  inhibition: 0.33%
[2]
  inhibition: 2.84%
[3]
  inhibition: 1.17%

## Cc1cc(N[C@@H](Cc2ccccc2)C(=O)NCc2cccc(F)c2)nc(NCc2ccccc2C)n1
[1]
  inhibition: 5.14%
[2]
  inhibition: 4.67%
[3]
  inhibition: 3.17%

## Cc1cc(N2CCCCC2)nc2ccc(NC(=O)c3cccc([N+](=O)[O-])c3)cc12
[1]
  inhibition: 4.97%
[2]
  inhibition: 4.4%
[3]
  inhibition: 6.58%

## O=C(NCc1ccco1)c1ccc(S(=O)(=O)c2ccc(Cl)cc2)cc1
[1]
  inhibition: 0.13%
[2]
  inhibition: 1.22%
[3]
  inhibition: 0.06%

## O=C(Nc1ccc(Cl)c(C(F)(F)F)c1)NC1CCN(CCCCCNC(=O)C2CC2c2ccc(Cl)c(Cl)c2)CC1 (stereo unspecified)
[1]
  inhibition: 7.55%
[2]
  inhibition: 9.26%
[3]
  inhibition: 6.43%

## O=C(NCCCCN1CCC(c2ccc3c(c2OCCN2CCCC2)CCCC3)CC1)c1ccc(-c2ccc(C(F)(F)F)cc2)cc1
[1]
  inhibition: 3.42%
[2]
  inhibition: 5.87%
[3]
  inhibition: 4%

## COc1ccccc1-n1c(SCC(=O)c2ccc3c(c2)CC(=O)N3C)nnc1-c1cccs1
[1]
  inhibition: 24%
[2]
  inhibition: 35.2%
[3]
  inhibition: 13.3%

## N#Cc1ccc2c(c1)CCN(CCC1CCC(NC(=O)/C=C/c3cccc4cc[nH]c34)CC1)CC2 (stereo unspecified)
[1]
  inhibition: 8.95%
[2]
  inhibition: 9.87%
[3]
  inhibition: 3.01%

## COc1cc(-c2nc3ccc(N4CCN(C)CC4)cc3[nH]2)cc(OC)c1OC
[1]
  inhibition: 2.08%
[2]
  inhibition: 2.62%
[3]
  inhibition: 4.21%

## O=C(COc1ccc(Cl)c(Cl)c1)NCCCCCN1CCCN(C(=O)Nc2ccc(Cl)c(Cl)c2)CC1
[1]
  inhibition: 4.35%
[2]
  inhibition: 3.1%
[3]
  inhibition: 2.27%

## Cc1cc(-c2cccc(CNCc3ccc(F)cc3)c2)ccc1S(=O)(=O)NCCN1CCCC1
[1]
  inhibition: -0.89%
[2]
  inhibition: 0.36%
[3]
  inhibition: 0.1%

## Cc1cccc(-c2ccc(NC(=O)C3CCN(Cc4cccc(O)c4)CC3)cc2)c1
[1]
  inhibition: 0.07%
[2]
  inhibition: 1.99%
[3]
  inhibition: -0.58%

## COC(=O)c1cccc(CNCc2cccc(-c3ccc(-c4nc5ccccc5[nH]4)s3)c2)c1
[1]
  inhibition: 0.25%
[2]
  inhibition: 2.5%
[3]
  inhibition: 1.96%

## N#Cc1ccc(N2CCN(C(=O)c3cccc(-c4noc(C(F)(F)F)n4)c3)CC2)nc1
[1]
  inhibition: 0.27%
[2]
  inhibition: 0.91%
[3]
  inhibition: -0.23%

## CC(C)C[C@@H](C(=O)Nc1ccc(Cc2ccc(NC(=O)[C@H](CC(C)C)N(C)C(=O)OC(C)(C)C)cc2)cc1)N(C)C(=O)OC(C)(C)C
[1]
  inhibition: 0.03%
[2]
  inhibition: -1.12%
[3]
  inhibition: -0.46%

## COc1ccc2nccc([C@@H](O)CN3CCC(NCc4ccc5c(c4)sc(=O)n5C)CC3)c2c1
[1]
  inhibition: -0.15%
[2]
  inhibition: 0.84%
[3]
  inhibition: -1.7%

## CC(CO)(CO)NCc1cc2c3ccccc3c(CNC(C)(CO)CO)cc2c2ccccc12
[1]
  inhibition: 5.4%
[2]
  inhibition: 2.65%
[3]
  inhibition: 2.67%

## O=C(Cc1ccc(NC(=O)c2ccc(O)c(-c3ccc(Cl)c(Cl)c3)c2)cc1)NCCN1CCOCC1
[1]
  inhibition: -2.69%
[2]
  inhibition: -1.17%
[3]
  inhibition: -1.61%

## Cc1ccc(NC(=O)c2ccc3ncccc3c2)cc1OC1CCN(Cc2ccc(F)cc2)CC1
[1]
  inhibition: 6.67%
[2]
  inhibition: 3.46%
[3]
  inhibition: 5.46%

## O=C(Nc1cccc(CN2CCCN(CCc3ccccc3)CC2)c1)c1cc2ccccc2s1
[1]
  inhibition: -1.04%
[2]
  inhibition: -1.82%
[3]
  inhibition: 1.52%

## CN(C)CCOc1ccc(-c2cc(-c3ccncc3)c(-c3ccc(Cl)c(O)c3)o2)cc1
[1]
  inhibition: 1.31%
[2]
  inhibition: 1.64%
[3]
  inhibition: 0.33%

## CN(Cc1ccc(-c2ccc(C(F)(F)F)cc2)cc1)C(=O)Cn1c(CCc2cccc(F)c2F)cc(=O)c2ccc(OCC3CCCN3C)cc21 (stereo unspecified)
[1]
  inhibition: 3.87%
[2]
  inhibition: 3.45%
[3]
  inhibition: 4.42%

## Cc1noc(C)c1-c1cccc(CNCc2ccc(-c3cccc(-c4nc5cc(F)ccc5[nH]4)c3)cc2)c1
[1]
  inhibition: 11.3%
[2]
  inhibition: 10.1%
[3]
  inhibition: 10.8%

## COc1cccc(C(=O)NC(c2ccc(Cl)cc2Cl)c2cc(Cl)c3cccnc3c2O)c1 (stereo unspecified)
[1]
  inhibition: 0.8%
[2]
  inhibition: -0.13%
[3]
  inhibition: 1.53%

## Nc1nc2c(cnn2CCCCCCCP(=O)(O)O)c(=O)[nH]1
[1]
  inhibition: -0.8%
[2]
  inhibition: 0.25%
[3]
  inhibition: -0.36%

## O=C1CCCN1CCCNCc1ccc(-c2ccc(-c3nc4cc(C(F)(F)F)ccc4[nH]3)cc2)cc1
[1]
  inhibition: 3.36%
[2]
  inhibition: 2.91%
[3]
  inhibition: 2.6%

## CCCc1c(C(=O)OCC)c2cc(O)ccc2n1-c1ccc(OC)cc1
[1]
  inhibition: 5.29%
[2]
  inhibition: 6.77%
[3]
  inhibition: 4.32%

## COc1ccc(Br)cc1/C=C/C(=O)Nc1cccc(C2CCN(C)CC2)c1
[1]
  inhibition: 3.43%
[2]
  inhibition: 0.87%
[3]
  inhibition: 4.16%

## CNc1ccc(CNCc2ccc(-c3ccc(-c4nc5cccc(C)c5[nH]4)cc3)cc2)cc1
[1]
  inhibition: 18.3%
[2]
  inhibition: 15.5%
[3]
  inhibition: 7.71%

## NC1CCN(c2cnn(Cc3cccc(NC(=O)Nc4ccc(-c5ccccc5)cc4)c3)c(=O)c2Cl)CC1
[1]
  inhibition: 1.64%
[2]
  inhibition: 1.72%
[3]
  inhibition: 2.25%

## O=C(NC1CCCCC1)N(Cc1cccc(-c2ccc(CNC3CCCC3)cc2)c1)C1CCN(Cc2ccccc2)CC1
[1]
  inhibition: 16%
[2]
  inhibition: 14.6%
[3]
  inhibition: 9.9%

## Cc1cccn2c(=O)c3cc(C(=O)NCCN4CCOCC4)c(=N)n(CCc4ccccc4)c3nc12
[1]
  inhibition: -0.34%
[2]
  inhibition: 2.09%
[3]
  inhibition: 0.41%

## Cc1ccc(Cc2c(C)nc3nc(N)nc(N)c3c2C)cc1
[1]
  inhibition: 69.9%
[2]
  inhibition: 73.4%
[3]
  inhibition: 54.4%

## Cc1cc(NC(=O)c2cccs2)ccc1OC1CCN(Cc2ccc(C#N)cc2)C1 (stereo unspecified)
[1]
  inhibition: 2.86%
[2]
  inhibition: 4.23%
[3]
  inhibition: 3.26%

## O=C(Cc1ccccn1)Nc1cccc(-c2cccc(-c3nc4cc(C(F)(F)F)ccc4[nH]3)c2)c1
[1]
  inhibition: 0.14%
[2]
  inhibition: 1.02%
[3]
  inhibition: -0.1%

## O=C(Nc1ccc2c(c1)CCC2)c1ccc(CN2CCCN(Cc3cccc(O)c3)CC2)cc1
[1]
  inhibition: 11.2%
[2]
  inhibition: 12.1%
[3]
  inhibition: 9.95%

## N=C(N)c1ccc2[nH]c(-c3cc4cc(C(=N)N)ccc4o3)cc2c1
[1]
  inhibition: 2.26%
[2]
  inhibition: 2.36%
[3]
  inhibition: 1.58%

## Cc1sc2nc(CSc3ccccc3)nc(N3CCN(CC(=O)N4CCCC4)CC3)c2c1C
[1]
  inhibition: 5.03%
[2]
  inhibition: 5.88%
[3]
  inhibition: 1.41%

## OC(c1ccc2ccccc2c1)C1CN(CCc2ccccc2)CCC1(O)c1ccccc1 (stereo unspecified)
[1]
  inhibition: 0.49%
[2]
  inhibition: -3.49%
[3]
  inhibition: 0.03%

## CN1CCCC(CN2CCN(Cc3ccc(-c4ccc(-c5nc6ccccc6[nH]5)cc4)cc3)CC2)C1 (stereo unspecified)
[1]
  inhibition: 13%
[2]
  inhibition: 15.9%
[3]
  inhibition: 7.8%

Source: ChEMBL document CHEMBL3433997, “St. Jude Leishmania screening dataset” (2016)
